# Screening data as filed in PubChem BioAssay.
# Most compounds without a hit are left out; they make up all but 7.2% or so of the library.
# FMDV antiviral = foot and mouth disease virus antiviral activity; FMDV antiviral cell-based qHTS; 410,000 compounds, 1.2% hits; Potency, µM (highest dose often 57.9 µM), for the others: at the top dose activity change, negative = inhibition, usual class: inhibitors; calls by dose curve; tested in HEK293T cells; also: read-out not given here; nearly all actives have a fitted effect of over 45% in size
# Sm TGR inh = S. mansoni TGR enzyme inhibition; Q962Y6; purified TGR, DTNB reduction, TNB absorbance 405 nm; Potency, µM (series often up to 114 µM), for the others: at the highest dose activity change, negative = inhibition, hits mostly inhibitors; 360,000 compounds, 3% hits; AID 485364; also: nearly all actives have a fitted effect of over 60% in size
#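 First, TGR (20 nM dispensed) and NADPH were mixed with compound. Second, a 15 min room-temperature incubation followed. Third, further NADPH and then DTNB were added to start the reaction. Finally, TNB absorbance was monitored kinetically.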
# HCV inh = HCV inhibition; Huh7.5.1 HCVcc-Cre infection, luciferase reporter, 44 h; 340,000 compounds, 3.4% hits; Potency, µM (top dose mostly 41.8 µM), for the others: at the highest dose activity change, negative = inhibition, most hits filed as inhibitors
#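 Reporter virus HCVcc-Cre (~0.5 moi) infects cells exposed to compound; seeding density 1,000 cells/well with 4 h settling beforehand. Luminescence, 15 sec read, taken 44 h post-infection following a 15 min RT substrate incubation.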
# RE007 growth inh = less growth of the S. pombe RE007 Vpr strain; Potency, µM (top dose mostly 92.2 µM), for inactives: at the top dose activity change, negative = less growth, hits mostly inhibitors; 360,000 compounds, 0.21% hits; S. pombe RE007 Vpr strain, BacTiter-Glo ATP luminescence, 24 h; active = well fitted falling curve with a large enough effect; inconclusive = small, poorly fitted or top-dose-only effect; inactive = no such curve, though single readings can be large or run the other way; also: nearly all actives have a fitted effect of over 50% in size
#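 Fission yeast strain RE007, carrying one chromosomally integrated HIV-1 vpr copy, was seeded at OD 0.01 in PMG+AL medium with 23 nL pinned compound. After 24 h at 30 °C and 99% humidity, viability was read by BacTiter-Glo luminescence.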
# MARV entry inh = blocks Marburg virus binding to or entry into cells. Marburg virus pseudotyped entry inhibition, cell reporter. Potency, µM (highest dose often 37.8 µM), for the others: top-dose activity change, negative = inhibition, most hits filed as inhibitors. 300,000 compounds, 1.8% hits. AID 540276; calls by dose curve; tested in HEK293 cells
# Lassa entry inh = blocks Lassa virus binding to or entry into cells | 300,000 compounds, 1.2% hits | Potency, µM (doses to about 37.9 µM), for inactives: at the highest dose activity change, negative = inhibition, usual class: inhibitors | Lassa virus pseudotype entry inhibition, cell reporter; calls by dose curve; tested in HEK293 cells; also: nearly all actives have a fitted effect of over 50% in size
# * hit, by the source's call; ? = inconclusive; . = no result shown; ! = not active in a repeat; [ ] = dose if it differs, or a comment. Unless noted, calls follow the shape of the dose curve; as a rule, active = well fitted curve in the direction sought with a large enough effect; inconclusive = small, poorly fitted or top-dose-only effect, or another doubt; inactive = no such curve, though single readings can be large; an effect the other way counts as inactive or inconclusive. % is scaled to controls: 0 for no effect and ±100 for the full control effect; potency is read from the fitted curve at half-maximal effect.
SMILES,FMDV antiviral,Sm TGR inh,HCV inh,RE007 growth inh,MARV entry inh,Lassa entry inh
CC(C)N=c1scc(-c2cccs2)n1/N=C/c1ccc(O)c(O)c1O,-21%,20µM*,-20%,?,?,?
CC(=O)NCC(=O)N[C@H](CCC(=O)O)C(=O)O,-15%,.,.,.,.,.
Cc1ccc(C(=O)Nc2cccc(-c3nc(CNC(=O)c4ccc(F)cc4Cl)c(C)o3)c2)s1,26%,.,.,.,.,.
COc1cc(/C=C2/SC(=S)NC2=O)ccc1OS(=O)(=O)c1ccc(C)cc1,28µM*,-4%,6%,22%,?,-16%
CC(=O)OC(C(=O)NCc1ccco1)c1ccncc1 (stereo unspecified),-20%,45µM*,13%,-11%,-5%,1%
COc1cc2c(cc1NC(=S)Nc1cccc(C(F)(F)F)c1)oc1ccccc12,-6%,-23%,10µM*,?,-24%,-1%
O=C(Nc1ccccc1)c1ccc(CN2CCc3ccccc3C2)cc1,-1%,6%,?,-11%,?,-3%[46.1 µM]
COc1ccc(-c2cc3nc(CCl)[nH]c(=O)c3s2)cc1,14µM*,-17%,?,-12%,?,?
O=c1c2cc(F)ccc2sn1-c1ccccc1,-1%,-30%,?,11µM*,.,.
COc1ccc(C2=CC(c3ccc(OC)c(OC)c3)c3c(c4ccccc4oc3=O)O2)cc1OC (stereo unspecified),-28%,-22%,10µM*,.,.,.
COc1ccccc1NC(=O)Cn1c(=O)n(CCc2ccccc2)c(=O)c2sc3ccccc3c21,18%,-3%,.,.,5%[46.1 µM],7%[46.1 µM]
Cc1c(NC(=O)c2c(N)sc3c2CCCC3)c(=O)n(-c2ccccc2)n1C,12%,22µM*,5%,0%,14%[46.1 µM],3%[46.1 µM]
Cc1ccc(-c2onc(C)c2C)cc1S(=O)(=O)N1CCN(c2ccccc2F)CC1,?,-2%,.,.,.,19%[46.1 µM]
O=C(Nc1ccccc1Cl)[C@H](CSCc1ccccc1)N1Cc2ccccc2C1=O,-1%,-7%,.,.,-17%[46.1 µM],-17%[46.1 µM]
CC/C(=C\c1oc2cc3ccccc3cc2[n+]1CC)Nc1ccccc1,22µM*,20µM*,3%,4%,-12%[14.2 µM],?
CCOC(=O)C(=CNNc1ccccc1)C(=O)OCC,-3%,2.2µM*,26%,8%,25%,1%
Cc1cccc(N=C2NC(=O)/C(=C/c3cccn3C)S2)c1,27%,-18%,11µM*,-4%,.,.
COc1cc2cnc(-c3ccccc3)cc2cc1OC,11%,.,22µM*,?,.,.
COc1ccc(-c2csc(NC(C)=O)n2)cc1OC,29%,0%,?,18%,?,-8%
COc1cc2c(cc1NC(=S)Nc1cccc3ccccc13)oc1ccccc12,38%,-3%,2.5µM*,-20%,2%,16%
Cc1cccc(OCC(=O)Nc2ccc(N3CCN(C(=O)c4ccco4)CC3)cc2)c1C,-17%,2%[57.1 µM],-22%,-13%,?,-11%[46.1 µM]
Cc1sc2nc(CN(C(=O)NC3CCCCC3)C3CCCC3)[nH]c(=O)c2c1C,2%,-6%,-3%,2%,.,.
O=C(NCc1ccc(Cl)cc1)C(=O)NCC(c1cccs1)S(=O)(=O)c1ccc(Cl)cc1 (stereo unspecified),0%,?,.,.,.,0%[46.1 µM]
CCn1c(=S)sc2c(=O)n(-c3ccccc3)c(SC)nc21,18µM*,-28%,?,-7%,-13%,-3%
COC(=O)CC=C[C@H](C)[C@@H](OCc1ccccc1Br)C(C)C,.,.,.,.,14%[14.2 µM],?
SMILES,FMDV antiviral,Sm TGR inh,HCV inh,RE007 growth inh,MARV entry inh,Lassa entry inh
Cc1ccc(-c2cc(C(F)F)nc(NCc3cccnc3)n2)cc1,?,-7%,6.3µM*,2%,?,?
N[C@H](C(=O)O)[C@@H]1CC(Cl)=NO1,-17%,.,.,.,.,.
CCOC(=O)c1ccc(NC(=O)CN2CCN(CCN=CC3=C(O)CC(C)(C)CC3=O)CC2)cc1,-5%,?,4%,52%,5%[46.1 µM],14%[46.1 µM]
CC(C)(C)NC(=O)C(c1ccc(O)cc1)N(Cc1ccco1)C(=O)Cn1nnc(-c2cccs2)n1 (stereo unspecified),.,18µM*,1%,-7%,?,-20%
Cc1ccccc1N1C(=O)/C(=C/c2ccco2)C(=O)NC1=S,.,45µM*,.,.,.,.
N#CC1=C(N)N(c2ccc(Br)cc2)C2=C(C(=O)CCC2)C1c1cccnc1 (stereo unspecified),38%,40µM*,6%,5%,?,2%
CSc1ccc(CCNC(=O)c2ccc3c(Cl)c4c(nc3c2)CCCC4)cc1,?,2%,.,.,2%[46.1 µM],?
Cc1cccc(NC(=O)c2cc(-c3ccccn3)nc3ccccc23)c1C,14µM*,14%,?,3%,?,?
CC(=O)N(Cc1cc(=O)[nH]c2ccccc12)c1ccccc1,-12%,29%,1%,3%,4%,1%
Cc1cc(CN2CCCC(C(=O)Nc3cccc(-n4cccn4)c3)C2)cc(C)c1O (stereo unspecified),?,-10%,13µM*,5%,.,.
CCCNS(=O)(=O)c1ccc(CCC(=O)Nc2ccc3c(c2)OCO3)cc1,38%,2%,-6%,4%,?,-12%
FC(F)(F)c1ccccc1CN1CCN(C2CCCCCC2)CC1,-26%,0%,-11%,-21%,8.2µM*,?
CCN(C(=O)c1coc(=O)c(Br)c1)c1ccc2c(c1)OCO2,7%,45µM*,0%,-13%,3%,-25%
CC1=C(C(=O)Nc2cc(Cl)ccc2C)C(c2cccs2)n2ncnc2N1 (stereo unspecified),-20%,6%,.,.,.,?
COC(=O)C1=C(c2ccc(F)cc2OCc2ccccc2)C[C@@H]2CC[C@H]1N2C(=O)NCc1ccc2c(c1)OCO2,-23%,-29%,10µM*,8%,.,.
O=C(NCCc1ccc(Cl)cc1)C(=O)NCC(c1cccs1)S(=O)(=O)c1cccs1 (stereo unspecified),?,25µM*,.,.,.,?
Cc1c(O)c(O)cc2c1CC=C1[C@]3(C)CC[C@]4(C)CC[C@@](C)(C(=O)O)CC4[C@]3(C)CC[C@]12C (stereo partly specified),25µM*,.,.,.,.,.
COc1cccc(/C(O)=C2\C(=O)C(=O)N(c3ccccn3)[C@H]2c2ccccc2OC)c1,.,.,.,.,1%,.
Cc1ccc(-c2cc(C(=O)NCCN3CCOCC3)c3ccccc3n2)o1,-1%,45µM*,5%,-5%,-5%[46.1 µM],23%[46.1 µM]
